Test systems include NCI-H23 lung; NCI-H226 lung; NCI-H322M lung; HOP-62 NSCLC; NCI-H460 lung; HOP-92 NSCLC; NCI-H522 lung; A549/ATCC NSCLC; 786-0 renal; COLO 205 colon; DU-145 prostate; K-562 leukemia; MALME-3M melanoma; MDA-MB-231 breast; RXF 393 renal; SF-268 CNS; SF-295 CNS; SF-539 CNS; UACC-257 melanoma; M14 melanoma.
Common to all, as to test: NCI-60 one-dose screen, 48 h (100 = growth as untreated, 0 = no growth, -100 = all killed)
Common to all, as to conditions: 10 µM unless noted

Compounds without any hit were thinned out: in the full panel of roughly 83,000, 20% have a hit.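 Activity criterion: percent growth below 10, measured after cells in 96-well plates were exposed to a single compound concentration for 48 hours.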 Unmarked numbers belong to inactive results. Calls of active or inactive are those of the source.

For the molecule `CCC(=C(c1ccc(OCCN2CCCCCC2)cc1)c1ccc(OCCN2CCCCCC2)cc1)c1ccc(Cl)cc1`, the growth in the test on NCI-H23 lung was 19.4%; in the test on NCI-H226 lung it was 52.1%; with NCI-H322M lung, 18%; in the test on HOP-62 NSCLC, 58.2%; in the test on NCI-H460 lung it was -39.7% (active); in the test with HOP-92 NSCLC, 32.3%. For the same molecule, the growth was -5.58% (active) in the test with NCI-H522 lung; -21.3% (active) with A549/ATCC NSCLC; -81.1% (active) in the test on 786-0 renal; -57.7% (active) in the test on COLO 205 colon; 39.4% in the test on DU-145 prostate; -32.8% (active) with K-562 leukemia. Besides, the growth in the test with MALME-3M melanoma is -55.4% (active); in the test on MDA-MB-231 breast, 33.6%; in the test on RXF 393 renal, -72.3% (active); in the test with SF-268 CNS, 56%; in the test with SF-295 CNS, -77.3% (active); with SF-539 CNS it was -79.6% (active). Further, the growth in the test with UACC-257 melanoma was -55.8% (active); with M14 melanoma, -74.4% (active).

For the molecule `C/C(=N\NC(=O)Nc1ccccc1)c1nnn(-c2ccc([N+](=O)[O-])cc2)c1C`, the growth in the test on NCI-H23 lung was 94.7%; with NCI-H226 lung, 100%; in the test with NCI-H322M lung, 99.1%; in the test with HOP-62 NSCLC, 111%; with NCI-H460 lung, 108%; in the test on HOP-92 NSCLC, 120%. For the same molecule, the growth with NCI-H522 lung was 99.9%; in the test with A549/ATCC NSCLC, 107%; with 786-0 renal, 102%; in the test on COLO 205 colon, 112%; with DU-145 prostate it was 105%; in the test with K-562 leukemia, 113%. The growth in the test with MALME-3M melanoma is 108%; in the test on MDA-MB-231 breast, 106%; in the test with RXF 393 renal, 78.2%; in the test with SF-268 CNS it was 103%; with SF-295 CNS, 108%; in the test with SF-539 CNS, 99.9%. The growth in the test with UACC-257 melanoma was 108%; with M14 melanoma, 105%.

On to `COc1cc(-c2nc(-c3ccccc3)[nH]c2-c2ccnc(NCCCNS(=O)(=O)c3cccc(F)c3)n2)ccc1F`, for which the growth is 101% in the test on NCI-H23 lung; 83.9% in the test on NCI-H226 lung; 102% in the test on NCI-H322M lung; 130% with HOP-62 NSCLC; 94.2% in the test on NCI-H460 lung; 134% with HOP-92 NSCLC. For the same molecule, the growth was 85.4% with NCI-H522 lung; 87.1% with A549/ATCC NSCLC; 98.4% in the test with 786-0 renal; 93% with COLO 205 colon; 87.1% in the test with DU-145 prostate; 63.6% with K-562 leukemia. The growth was 95.6% in the test on MALME-3M melanoma; 94.3% in the test with MDA-MB-231 breast; 92.2% with RXF 393 renal; 89.1% with SF-268 CNS; 102% in the test with SF-295 CNS; 98.6% in the test with SF-539 CNS. The growth in the test on UACC-257 melanoma was 115%; with M14 melanoma, 93.3%.

For the molecule `COc1ccc([C@H]2C(=O)N(c3cc(OC)c(OC)c(OC)c3)[C@@H]2c2ccc(OC)c(O)c2)cc1`, the growth in the test on NCI-H23 lung is 24.4%; in the test with NCI-H226 lung it was 41.8%; with NCI-H322M lung it was 43.3%; in the test on HOP-62 NSCLC, 26.7%; with NCI-H460 lung, 4.38% (active); in the test on HOP-92 NSCLC it was 6.76% (active). Further, the growth in the test with NCI-H522 lung was -49.2% (active); in the test with A549/ATCC NSCLC, 21.6%; with 786-0 renal, 6.39% (active); in the test on COLO 205 colon, -76.1% (active); in the test on DU-145 prostate, 16.7%; with K-562 leukemia, 9.93% (active). Moreover, the growth in the test with MALME-3M melanoma is 67.8%; in the test with MDA-MB-231 breast it was 17.5%; with RXF 393 renal it was 6.67% (active); in the test with SF-268 CNS it was 29.1%; in the test on SF-295 CNS it was 18.5%; in the test with SF-539 CNS it was -1.89% (active). In addition, the figures for the growth in the test on UACC-257 melanoma and in the test on M14 melanoma were 58.1% and 4.54% (active), respectively.

In the case of `CN1CCN(c2ccc(Nc3nc(NCCCNS(=O)(=O)c4ccc(C(F)(F)F)cc4)c4sccc4n3)cc2)CC1`, the growth in the test on NCI-H23 lung is 2.34% (active); in the test with NCI-H226 lung it was 57.9%; in the test on NCI-H322M lung, -1.68% (active); in the test with HOP-62 NSCLC it was -49.1% (active); in the test with NCI-H460 lung, -47.8% (active); in the test on HOP-92 NSCLC, -55.9% (active). In addition, the growth in the test on NCI-H522 lung is -85.6% (active); with A549/ATCC NSCLC, -12.1% (active); in the test with 786-0 renal, -82.2% (active); with COLO 205 colon, -76% (active); in the test on DU-145 prostate, -8.78% (active); with K-562 leukemia it was 5.24% (active). Moreover, the growth is -87.8% (active) in the test with MALME-3M melanoma; -60.1% (active) with MDA-MB-231 breast; -87% (active) in the test on RXF 393 renal; -53.3% (active) in the test with SF-268 CNS; -74.6% (active) in the test on SF-295 CNS; -92.6% (active) in the test on SF-539 CNS. For the same molecule, the growth with UACC-257 melanoma was -91.7% (active); in the test on M14 melanoma, -80.5% (active).

Take `Cc1cccc(N2CCN(C3=C(Cl)C(=O)c4ncccc4C3=O)CC2)c1`: the growth was 55.3% in the test on NCI-H23 lung; 90.3% in the test on NCI-H226 lung; 93.8% in the test on NCI-H322M lung; 83.3% with HOP-62 NSCLC; 58.4% in the test with NCI-H460 lung; 144% with HOP-92 NSCLC. The growth in the test on NCI-H522 lung is 26.7%; with A549/ATCC NSCLC, 93.8%; in the test with 786-0 renal, 104%; in the test with COLO 205 colon, 90.4%; in the test with DU-145 prostate, 44.7%; in the test on K-562 leukemia, 9.9% (active). In addition, the growth with MALME-3M melanoma was 24.4%; in the test with MDA-MB-231 breast, 84.8%; in the test with RXF 393 renal, 52.2%; in the test on SF-268 CNS, 82.9%; in the test on SF-295 CNS, 101%; in the test with SF-539 CNS it was 92.1%. For the same molecule, the growth was 61.5% in the test with UACC-257 melanoma and 75.3% with M14 melanoma.

`CC(=C(c1ccc(OCCN2CCCC2)cc1)c1ccc(OCCN2CCCC2)cc1)c1ccc(Cl)cc1`: the growth is 60.7% in the test on NCI-H23 lung; 80% in the test with NCI-H226 lung; 15.6% with NCI-H322M lung; -68.7% (active) with HOP-62 NSCLC; -52.2% (active) in the test with NCI-H460 lung; -1.74% (active) in the test with HOP-92 NSCLC. The growth is -48.5% (active) with NCI-H522 lung; -61.8% (active) in the test with A549/ATCC NSCLC; -85.9% (active) in the test with 786-0 renal; -74.4% (active) in the test on COLO 205 colon; 25.8% with DU-145 prostate; -43.6% (active) with K-562 leukemia. Also, the growth is -85.9% (active) in the test with MALME-3M melanoma; -68.1% (active) with MDA-MB-231 breast; -74.7% (active) in the test on RXF 393 renal; -23.1% (active) in the test with SF-268 CNS; -63.7% (active) in the test on SF-295 CNS; -87.1% (active) in the test on SF-539 CNS. The growth in the test on UACC-257 melanoma was -73.6% (active); in the test on M14 melanoma, -84.5% (active).

`CN1CCN(Cc2ccc(NC(=O)c3cncc(C#Cc4cnc5ccc(OCCCS(C)(=O)=O)nn45)c3)cc2C(F)(F)F)CC1`: the growth with NCI-H23 lung was -50.9% (active); in the test on NCI-H226 lung it was -60.1% (active); with NCI-H322M lung, -16.6% (active); with HOP-62 NSCLC, -47.7% (active); in the test on NCI-H460 lung, -64.1% (active); in the test with HOP-92 NSCLC, -27.3% (active). Moreover, the growth in the test with NCI-H522 lung is -76% (active); in the test on A549/ATCC NSCLC, -9.65% (active); in the test with 786-0 renal, -16% (active); in the test with COLO 205 colon it was -66.9% (active); with DU-145 prostate it was 1.01% (active); in the test with K-562 leukemia, 5.44% (active). Besides, the growth in the test with MALME-3M melanoma was -80.5% (active); in the test on MDA-MB-231 breast it was -20.7% (active); in the test on RXF 393 renal it was -79.6% (active); in the test with SF-268 CNS, -45.8% (active); in the test on SF-295 CNS, 0.237% (active); in the test on SF-539 CNS, -68.4% (active). Further, the growth was -27.6% (active) in the test on UACC-257 melanoma and -78.9% (active) with M14 melanoma.

Values taken from PubChem BioAssay (NCI).
